High-throughput results (PubChem)
Hits are enriched below; roughly 2.8% of the tested compounds scored in any of these assays.
Mito fusion yeast = qHTS Assay for Small Molecule Inhibitors of Mitochondrial Division or Activators of Mitochondrial Fusion; S. cerevisiae fusion-defective mutant growth rescue, CellTiterGlo 48 h; AID 485298, 2010; Potency, µM (doses to about 46.1 µM), for inactives: at the top dose growth rescue (activation), most hits filed as activators; 0.23% of 320,000 active; also: % of control where 0% means no effect; nearly all actives have a fitted effect of over 45% in size
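Compounds are tested for their ability to restore growth of mitochondrial fusion-defective yeast strains at non-permissive 37C in YPEG medium over 48 hours. Viability is quantified by luciferase luminescence.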
BRCA1 expr act = qHTS Assay to Identify Small Molecule Activators of BRCA1 Expression. MCF7-BRCA1-FFLuc reporter, luminescence, 48 h; response scale: scaled: vehicle 0%, 10 µM genistein 100%. Potency, µM (top dose mostly 46.1 µM), for the others: at the highest dose activation, most hits filed as activators. 1.1% of 380,000 active. AID 624202, 2012; also: nearly all actives have a fitted effect of over 80% in size
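Reporter cells (MCF7, BRCA1 promoter-firefly luciferase) received library compounds across a concentration series for 48 h. End-point luminescence was measured and concentration-effect curves derived after normalization.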
GLP-1R agonist = qHTS of GLP-1 Receptor Agonists | Potency, µM (top dose mostly 45.6 µM), inactives show at the top dose activation, usual class: activators | HEK293 GLP-1R CRE-luciferase, luminescence, 4-6 h; cells express a hypersensitive GLP-1R form | 0.007% of 380,000 active | AID 624172, 2012 | Glucagon-like peptide 1 receptor (Homo sapiens), P43220; also: % of control where 0% means no effect
Target sequence (P43220 whole entry, looked up): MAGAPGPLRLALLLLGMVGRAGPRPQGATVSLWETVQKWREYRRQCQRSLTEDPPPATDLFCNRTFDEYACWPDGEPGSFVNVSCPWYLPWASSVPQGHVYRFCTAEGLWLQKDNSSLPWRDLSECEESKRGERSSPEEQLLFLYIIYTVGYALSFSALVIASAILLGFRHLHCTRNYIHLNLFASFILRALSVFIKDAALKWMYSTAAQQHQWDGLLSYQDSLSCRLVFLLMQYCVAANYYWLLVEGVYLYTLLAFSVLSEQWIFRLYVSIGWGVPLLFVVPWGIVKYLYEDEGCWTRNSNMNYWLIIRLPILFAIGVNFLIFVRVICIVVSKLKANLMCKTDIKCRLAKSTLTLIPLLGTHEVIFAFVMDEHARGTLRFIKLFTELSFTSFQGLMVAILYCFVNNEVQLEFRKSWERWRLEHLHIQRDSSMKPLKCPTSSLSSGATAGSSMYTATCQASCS
GLP1R inv ag = qHTS of GLP-1 Receptor Inverse Agonists (Inhibition Mode). Glucagon-like peptide 1 receptor (Homo sapiens), P43220. HEK293 GLP-1R CRE-luciferase, luminescence, 24 h; GLP-1R form is constitutively active. Potency, µM (doses to about 38.3 µM), for inactives: at the highest dose activity change, negative = inhibition, usual class: inhibitors. 1.6% of 410,000 active; also: % is scaled to controls: 0 for no effect and ±100 for the full control effect; nearly all actives have a fitted effect of over 55% in size
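Inverse agonism was detected as reduced cAMP-driven luciferase luminescence after 24 h compound treatment. The cells were HEK293 clones expressing constitutively active human GLP-1R with the reporter. Reporter-only and GPR119 cell lines served as counterscreen controls.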
HEK293 tox = qHTS of GLP-1 Receptor Inverse Agonists: Cytotox Screen | HEK293 cAMP-luciferase reporter cells, luminescence, 24 h | 0.13% of 410,000 active | Potency, µM (series often up to 38.3 µM), for inactives: top-dose activity change, negative = inhibition, actives largely listed as inhibitors;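 also: loss of luciferase light is scored as toxicity; % is scaled to controls: 0 for no effect and ±100 for the full control effect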
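Luminescence readout: signal drop marks cytotoxicity. Plated cells grew 12 h at 37 °C, 5% CO2, received 23 nL compound for 24 h, then got luciferase reagent, read after 12 min at RT.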
* hit, by the source's call; ? = inconclusive; . = not tested or not shown; [ ] = another dose, or the depositor's remark. Calls follow the shape of the dose curve; as a rule, active = well fitted curve in the direction sought with a large enough effect; inconclusive = small, poorly fitted or top-dose-only effect, or another doubt; inactive = no such curve, though single readings can be large; an effect the other way counts as inactive or inconclusive. Potency is read from the fitted curve at half-maximal effect.

SMILES	Mito fusion yeast	BRCA1 expr act	GLP-1R agonist	GLP1R inv ag	HEK293 tox
Cc1cc(Nc2cccc(Cl)c2)nc2ccc(NC(=O)c3cccc(N(C)C)c3)cc12	.	-4.5%	-3.3%	5.62µM*	-19.0%
COc1ccc(N2CCN(CC(=O)Nc3ccc(C)cc3Br)CC2)cc1	.	-5.6%	-6.6%	3.5%	-7.9%
O=C1C(Cl)=C(N2CCOCC2)C(=O)N1c1ccc(Br)cc1	-1.6%	-5.1%	-5.7%	1.3%	0.9%
CN1CCN(C(=O)C2CC(c3ccc(F)cc3)=NO2)CC1 (centres undefined)	-2.3%	10.1%	1.9%	-15.0%	-15.5%
COc1ccc(-n2c(SCC(=O)Nc3ncc(Cl)cc3Cl)nc3ccccc32)cc1	2.8%	.	.	.	.
CCOc1ccc(NC(=O)CN(C)C(=O)CCCOc2ccc(Br)cc2)cc1OCC	8.9%	-20.5%	7.6%	10µM*	3.3%
CN(CC(=O)Nc1ccc(Cl)c(C(F)(F)F)c1)C(=O)c1ccc(OCC2CCCO2)cc1 (centres undefined)	3.1%	-41.7%	-0.8%	?	-12.9%
CN(C)CCNc1nc(-c2ccccc2CO)c2sccc2n1	.	0.0%	0.0%	7.2%	-8.2%
Cc1cccc(N2CCN(C(=O)c3ccc(CS(=O)Cc4ccc(Cl)cc4)o3)CC2)c1C (centres undefined)	-14.9%	-8.5%	12.6%	10µM*	-19.5%
Cc1ccc2nc(N(CCCN(C)C)C(=O)c3cc(-c4cccs4)nc4ccccc34)sc2c1	-28.8%	-71.0%	3.8%	2.51µM*	?
COc1ccccc1N1CCN(C(=O)CSc2nc3ccccc3nc2Cc2ccc(C)cc2)CC1	.	.	.	?	-6.4%
O=C(NCCC1CCCCN1S(=O)(=O)c1ccccc1)C(=O)Nc1ccc(F)cc1 (centres undefined)	0.8%	-32.7%	-1.1%	-11.8%	9.1%
COc1cc(N(C)C)ccc1C=c1c2ccccc2n2c1cc(-c1ccccc1)[n+]2C	.	-85.0%	-15.9%	8.91µM*	12.6µM*
CCc1ccc2nc(N(CCN(C)C)C(=O)c3ccc4ccccc4c3)sc2c1	1.5%	-2.2%	-0.9%	12.6µM*	7.9%
CCOc1ccc(N(CC(=O)NCc2ccccc2C)S(C)(=O)=O)cc1	1.7%	11.2µM*	4.8%	14.0%	1.1%
COc1ccc(-c2nc(SC)n(C(=O)c3ccco3)n2)cc1	-1.6%	11.2µM*	-3.1%	16.5%	-6.5%
COC(=O)CCNC(=O)N1CCN(c2nnc(C)c3c(C)n(-c4ccc(Cl)cc4)nc23)CC1	.	.	.	1.7%	1.5%
C/C(=N\OC(=O)c1cccc(Cl)c1)c1sc(C)nc1C	1.1%	12.4%	11.1%	-0.3%	9.3%
Cc1ccc2nc(-c3ccccc3)cc(C(=O)N3CCc4ccccc4C3)c2c1	3.6%	-56.3%	-7.9%	?	1.0%
O=C(COc1cccc(Oc2ccccc2)c1)Nc1ccc(SC(F)F)cc1	6.4%	12.2%	-0.9%	0.0%	-45.4%
COc1ccc(-c2nc(SCc3ccccc3)n(C(=O)c3ccco3)n2)cc1	0.6%	?	-15.0%	3.0%	-2.1%
CC1(C)Cc2c(c(N3CCOCC3)nc3sc(C(=O)Nc4ccc(Cl)cc4)c(N)c23)CO1	-2.4%	-5.8%	12.1%	11.0%	9.0%
O=C(N/C=N/OCc1cccc(C(F)(F)F)c1)N1OC[C@@H]2COc3ccc4ccccc4c3[C@@H]21	0.6%	-40.2%	-6.2%	5.62µM*	29.3%
CC(=O)CSc1nc2cc3c(cc2cc1C#N)OCCO3	-3.1%	7.1%	0.8%	8.1%[0.307 µM]	4.2%[0.307 µM]
O=C1CCCc2ccccc2N1Cc1ccc(Cl)cc1Cl	?	-54.3%	-6.4%	11.2µM*	-1.0%
SMILES	Mito fusion yeast	BRCA1 expr act	GLP-1R agonist	GLP1R inv ag	HEK293 tox
CCOC(=O)C1=C(C)N=c2s/c(=C/c3ccco3)c(=O)n2C1c1cccc(OC)c1 (centres undefined)	-1.8%	-21.7%	-10.8%	11.2µM*	0.8%
Cc1cc2occ(CC(=O)NCc3cccs3)c2cc1C(C)C	15.8µM*	-6.6%	?	?	10.2%
O=C(NC1=NCCS1)c1ccc(C(F)(F)F)cc1	10.8%	3.98µM*	11.9%	0.9%	1.5%
Cn1c(SCC(=O)c2ccccc2)nnc1-c1cccs1	9.9%	10µM*	2.4%	1.0%	6.2%
OC(c1ccccc1)c1nc(/C=C/c2ccccc2)cs1 (centres undefined)	.	10µM*	0.3%	3.1%	3.2%
Nc1nc2ccc([N+](=O)[O-])cc2s1	.	.	-2.2%[96 µM]	.	.
COc1ccc(CN2CCc3c(c(=O)n4ncc(C(=O)N5CCN(c6ccccc6OC)CC5)c4n3C)C2)cc1	.	.	.	-29.1%	-4.8%
Cc1ccccc1C(=O)NC(=S)N(C)C1CCCCC1	-3.6%	10.9%	-1.5%	?	?
CC1CCCN(CCOc2ccc3ccccc3c2Br)C1 (centres undefined)	4.4%	-10.2%	19.6%	10µM*	?
O=C(OCc1ccccc1)N1CCC2CC1c1cc(-c3ccccc3)ccc12 (centres undefined)	.	19.1%	10.9%	?	1.6%
CCN(CC)CCn1c2c(c(SCC(=O)Nc3cccc(C(F)(F)F)c3)nc1=O)CCC2	.	.	.	7.8%	0.2%
COc1ccc2nc3ccccc3nc2c1NC(=O)c1ccc(Cl)cc1	-6.2%	-12.7%	2.5%	1.3%	5.8%
O=C(N/N=C/c1ccccc1O)NC12CC3CC(CC(C3)C1)C2	-4.9%	-5.3%	21.5%	10µM*	-4.4%
c1ccc(COc2ccc(-c3csnn3)cc2)cc1	-1.7%	5.62µM*	-6.9%	23.3%	1.8%
COc1ccc(N(CC(=O)Nc2ccc(C)cc2C)S(=O)(=O)c2c(C)n[nH]c2C)cc1	-9.4%	-20.2%	-4.8%	?	-9.8%
COc1ccc(-c2nc(Cn3c(SCc4ccc(F)cc4)nc4cccnc43)c(C)o2)cc1	.	.	.	-5.5%	0.3%
CC(C)N(Cc1ccccc1)C(=O)CCc1ccccc1	6.2%	-11.0%	-1.6%	?	2.0%
CCCCN(C)C(=O)c1cc2cc3ccc(OC)cc3nc2o1	-9.1%	4.47µM*	28.4%	2.9%	-12.4%
O=C(N/N=C/c1c[nH]c2ccccc12)c1ccncc1	-4.2%	-13.1%	0.8%	4.5%	17.4%
